Assay results taken from PubChem BioAssay AID463190 (Sanford-Burnham Center for Chemical Genomics, 2010).
Hit rate of the full screen: of about 330,000 compounds, about 7,300 (2.2%) were called active.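 Rule for the calls: active = inhibition of at least 40%; inactive = the rest.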 The entries come from a sample that favours actives as a whole.

experiment: growth inhibition of tim10-1 ts yeast – luminescence, uHTS, primary screen (AID 463190);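 note: mutant grown at 25 °C; 0% = DMSO wells with yeast and 100% = wells holding no yeast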; conditions: S. cerevisiae tim10-1 ts strain growth, BacTiter-Glo, 24 h; at 20 µM; hits give high values

Compound | inhibition
Cn1c(-c2ccco2)nc2cc3ccccc3cc21 | 33.2% (inactive)
CCOc1ccc(C(C)NC(=O)CN2C(=O)NC3(CCCCC3)C2=O)cc1OCC (configuration not stated) | 0.453% (inactive)
CN(CC(=O)Nc1c(Cl)cccc1Cl)C(=O)c1ccncc1 | 1.02% (inactive)
O=C1[C@@H](c2ccccc2)[C@@H](c2ccccc2)N1c1cccnc1 | 66.6% (active)
CCNC(=S)N(CCc1c(C)[nH]c2ccc(C)cc12)Cc1ccco1 | 45.6% (active)
Cc1nn(CC(=O)NCCc2ccccc2)c(=O)c2cc3occc3n12 | -16.4% (inactive)
COc1ccccc1NC(=O)C1=C(C)Nc2nnnn2C1c1cccc(Br)c1 (configuration not stated) | 42.4% (active)
CCOC(=O)c1c(N)nn(C(=O)c2ccccc2)c1-c1ccccc1 | 41.5% (active)
CCN(Cc1ccccc1)C(=O)CCS(=O)(=O)c1ccc2c(c1)oc(=O)n2C | -13% (inactive)
COc1cc(C(=O)NCC(=O)NCCSc2ccc(Br)cc2)cc(OC)c1OC | 9.46% (inactive)
Cc1c(C(=O)O)nnn1-c1nonc1N | 3.56% (inactive)
O=C1NC(Nc2nc3ccccc3s2)(C(F)(F)F)C(=O)N1C1CCCCC1 (configuration not stated) | 55.7% (active)
O=C(Cc1ccccc1)NC(=S)Nc1ccc(N2CCCCC2)cc1 | 38.6% (inactive)
CCC(=O)N1CCc2cc(S(=O)(=O)CCC(=O)N3CCN(c4ccccc4F)CC3)ccc21 | 22% (inactive)
Cc1ccc(S(=O)(=O)N(CC(O)CN2CCCCC2)c2cccc([N+](=O)[O-])c2)cc1 (configuration not stated) | -38.7% (inactive)
CC1=CC(C)(C)Nc2ccc(OC(=O)C(Cc3ccccc3)N3C(=O)C4CCCCC4C3=O)cc21 (configuration not stated) | 25.9% (inactive)
Cc1cccc(C(=O)N2CCC(c3nc4ccccc4s3)CC2)c1 | 20.6% (inactive)
COc1ccc(C(=O)N2CC3(C)CC2CC(C)(C)C3)cc1OC (configuration not stated) | 19.6% (inactive)
C=CCNc1nc(C)nc(OC)n1 | 7.31% (inactive)
Cc1cc(C)cc(NC(=O)CCN2C(=O)c3ccccc3C2=O)c1 | 15.2% (inactive)
CC(=O)Nc1ccc(C(=O)NNC(=O)CCCCC(=O)NNC(=O)c2ccc(NC(C)=O)cc2)cc1 | 10.6% (inactive)

Compound | inhibition
COc1ccc(CCNC(=O)c2cnc(Cl)c(Cl)c2)cc1 | 17.4% (inactive)
CSc1ccc(S(=O)(=O)NCc2ccc(Cl)cc2)cc1 | 44.8% (active)
Brc1ccc(-c2noc(-c3ccccc3)n2)o1 | 11.2% (inactive)
CN(C(=O)CSc1nnc(Nc2ccccc2)s1)C1CCS(=O)(=O)C1 (configuration not stated) | 8.97% (inactive)
O=C(Nc1cc(-c2nn(CC(=O)N3CCCCC3)c(=O)c3ccccc23)ccc1N1CCOCC1)c1ccc(Cl)cc1 | 5.87% (inactive)
Cc1[nH][nH]c(=O)c1C(c1ccc(-c2ccc(Cl)cc2)o1)c1c(C)[nH][nH]c1=O | 67.1% (active)
Cc1cc(C)nc(S/C=C/C(=O)c2ccccc2)n1 | 62.9% (active)
Cc1ccccc1NC(=S)NC(=O)Cc1ccc(Cl)cc1 | 22.6% (inactive)
O=S(=O)(c1cccs1)N1CCN(CCOc2ccccc2)CC1 | 8.64% (inactive)
O=C(N/N=C/c1cccnc1)c1ccc(NC(=O)c2ccc(F)cc2)cc1 | -1.83% (inactive)
Cc1ccccc1/C=C\c1nc(O)c([N+](=O)[O-])c(=O)[nH]1 | -8.34% (inactive)
O=C(c1cc2cc(Br)cc(Br)c2oc1=O)N1CCOCC1 | 7.28% (inactive)
Cc1ccc(C(=O)N/N=C\c2cc(Br)c(Br)o2)cn1 | 3.87% (inactive)
O=S(=O)(c1ccc(-c2ccno2)s1)N1CCCCC1 | 9.27% (inactive)
COc1ccc(-c2cc(C3CCN(c4ncccc4[N+](=O)[O-])CC3)[nH]n2)cc1 | 49.2% (active)
O=C(Nc1ccc(Br)cn1)c1ccc([N+](=O)[O-])cc1Cl | 7.02% (inactive)
COc1cc(Cl)c(C)cc1NC(=O)CSc1nnc(-c2ccco2)n1CC(C)C | 42.7% (active)
COc1cc(C=O)ccc1Oc1nnnn1-c1ccccc1 | 22.8% (inactive)
Cc1ccc(C(C[N+](=O)[O-])c2c(C)cc3ccccn23)cc1 (configuration not stated) | 41.6% (active)
CCCCSc1[nH]c(=O)c(C(=O)OCC)cc1C#N | -14.3% (inactive)
CCCOc1cccc(C(=O)NCCCNC(=O)c2cccnc2)c1 | -5.09% (inactive)

Compound | inhibition
O=C(CN1CCN(Cc2ccc(F)cc2Cl)C1=O)NCc1cccs1 | 12.6% (inactive)
Brc1ccc(-c2nnc(-c3ccccc3)o2)o1 | -6.79% (inactive)
CN(C)S(=O)(=O)c1ccc(C(=O)NCC2(N3CCOCC3)CCCCC2)cc1 | -9.36% (inactive)
COc1cccc(NC(=O)CN2CCN(CC(=O)Nc3ccccc3Cl)CC2)c1 | 19.6% (inactive)
CCN1C(=NCCc2cccnc2)N[C@@H](c2ccccc2)C(C(=O)OC)=C1C | 0.495% (inactive)
Cc1nc(-c2ccc(Cl)cc2)sc1C(=O)NN | -3.83% (inactive)
COC(=O)COc1ccc(C2NC(=O)NC(C)=C2C(=O)NCc2ccccc2)cc1OC (configuration not stated) | 1.06% (inactive)
Cc1cc(C)cc(NC(=S)NCc2ccc(F)cc2)c1 | 23.8% (inactive)
O=C(Nc1cccc(O)c1)c1ccc(C(=O)c2ccccc2)o1 | 6.57% (inactive)
Cc1cccc(C)c1NC(=O)CN1C(=O)C(C)Oc2ccccc21 (configuration not stated) | 3.34% (inactive)
CCc1cccc(CC)c1NC(=S)NCc1ccc2[nH]c(C)cc2c1 | 48.6% (active)
O=C(CNS(=O)(=O)c1ccccc1)NCC(=O)OCc1ccccc1F | 9.03% (inactive)
O=C(NC1(C(F)(F)F)NC(=O)N(C2CCCCC2)C1=O)c1ccco1 (configuration not stated) | 9.83% (inactive)
CC(=O)NCCC(=O)Nc1nc(-c2ccc3c(c2)OCCO3)cs1 | 4.76% (inactive)
CC(C)(C)NC(=O)NC(=O)COC(=O)C1c2ccccc2Oc2ccccc21 | 23.3% (inactive)
COc1ccc(CNC(=O)C[C@H]2C[C@H](C(=O)N3CCOCC3)[C@@]3(CCC4CCCC4)c4[nH]c5ccc(Cl)cc5c4CCN3C2=O)cc1OC | 17% (inactive)
O=C(CCc1ccccc1)Nc1ncc([N+](=O)[O-])s1 | 45.9% (active)
Cc1cccc(OCC(O)Cn2c(N3CCCCC3)nc3c2c(=O)[nH]c(=O)n3C)c1 (configuration not stated) | 12.9% (inactive)
Cc1cccc(Cn2cnc3c(N)c(C)c(C)cc32)c1 | 16.8% (inactive)
O=C(Nc1ccc(Cl)cc1)Nc1nnc(/C=C/c2ccccc2)s1 | 5.19% (inactive)
